Source: PMC7862700, “An all-to-all approach to the identification of sequence-specific readers for epigenetic DNA modifications on cytosine”

Legend:
Experiment in all cases: DAPPL (digital affinity profiling via proximity ligation, sequencing); 10 mM Tris-HCl pH 7.5, 50 mM NaCl, 1 mM DTT, 4% glycerol, room temperature, 30 min; GST-TFs on glutathione beads, 16-mer random dsDNA library, 0.1% formaldehyde crosslink after washing; high values mean tight binding
[1] = biological target: T1, FEV (Homo sapiens, UniProt Q99581 1-238); details: protein: recombinant; tags: N-terminal GST; dsDNA, one strand shown
T1 sequence: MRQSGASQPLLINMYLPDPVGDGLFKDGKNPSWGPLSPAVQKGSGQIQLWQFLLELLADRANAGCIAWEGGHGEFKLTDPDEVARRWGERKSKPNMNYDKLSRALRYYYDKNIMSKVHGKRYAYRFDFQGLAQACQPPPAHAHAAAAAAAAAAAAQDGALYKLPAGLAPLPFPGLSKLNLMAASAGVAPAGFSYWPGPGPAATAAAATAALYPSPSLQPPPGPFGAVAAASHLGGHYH
In short: (§1)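 Binding signal is each hexamer's read frequency for a factor divided by its frequency in the tag-only sample. The factors were GST-fused human transcription factors from yeast, captured on glutathione beads, DNA-barcoded and pooled with that sample. Pools were incubated with 200 nmole of a random double-stranded 16-mer DNA library in Tris/NaCl/DTT/glycerol buffer at room temperature for 30 min, then washed, crosslinked with 0.1% formaldehyde, proximity-ligated with BsaI/T4 ligase (1 h, 37 °C), PCR-amplified and sequenced on an Illumina NextSeq500.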

[2] = biological target: ETV5 (Homo sapiens, UniProt P41161 1-510); details: protein: recombinant; tags: N-terminal GST; dsDNA, one strand shown
In short: as §1

[3] = biological target: HSF1 (Homo sapiens, UniProt Q00613 1-529); details: protein: recombinant; tags: N-terminal GST; chain copies: 3; dsDNA, one strand shown
In short: as §1

[4] = biological target: T2, SPIC (Homo sapiens, UniProt Q8N5J4 1-248); details: protein: recombinant; tags: N-terminal GST; dsDNA, one strand shown
T2 sequence: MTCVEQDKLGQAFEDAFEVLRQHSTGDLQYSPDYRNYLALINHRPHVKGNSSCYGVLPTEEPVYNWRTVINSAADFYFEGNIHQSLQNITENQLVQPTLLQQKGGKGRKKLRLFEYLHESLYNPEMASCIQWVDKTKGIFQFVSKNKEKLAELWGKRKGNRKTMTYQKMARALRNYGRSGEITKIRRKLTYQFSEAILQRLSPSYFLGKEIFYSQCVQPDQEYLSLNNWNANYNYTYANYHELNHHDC
In short: as §1

[5] = biological target: ELF4 (Homo sapiens, UniProt Q99607 1-663); details: protein: recombinant; tags: N-terminal GST; dsDNA, one strand shown
In short: as §1

[6] = biological target: T3, ELK4 (Homo sapiens, UniProt P28324-2 1-405); details: protein: recombinant; tags: N-terminal GST; dsDNA, one strand shown
T3 sequence: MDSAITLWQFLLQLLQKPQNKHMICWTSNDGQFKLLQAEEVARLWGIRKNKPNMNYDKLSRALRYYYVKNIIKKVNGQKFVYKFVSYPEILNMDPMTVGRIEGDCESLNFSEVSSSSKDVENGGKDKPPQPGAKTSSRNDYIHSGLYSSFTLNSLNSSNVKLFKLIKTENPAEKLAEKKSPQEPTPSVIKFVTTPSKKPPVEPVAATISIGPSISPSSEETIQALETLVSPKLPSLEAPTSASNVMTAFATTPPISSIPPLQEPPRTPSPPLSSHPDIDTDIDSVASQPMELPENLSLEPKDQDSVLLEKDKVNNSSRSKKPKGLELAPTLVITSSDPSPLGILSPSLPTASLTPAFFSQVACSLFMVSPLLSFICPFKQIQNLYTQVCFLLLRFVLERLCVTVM
In short: as §1

[7] = biological target: T4, ETV2 (Homo sapiens, UniProt O00321 1-342); details: protein: recombinant; tags: N-terminal GST; dsDNA, one strand shown
T4 sequence: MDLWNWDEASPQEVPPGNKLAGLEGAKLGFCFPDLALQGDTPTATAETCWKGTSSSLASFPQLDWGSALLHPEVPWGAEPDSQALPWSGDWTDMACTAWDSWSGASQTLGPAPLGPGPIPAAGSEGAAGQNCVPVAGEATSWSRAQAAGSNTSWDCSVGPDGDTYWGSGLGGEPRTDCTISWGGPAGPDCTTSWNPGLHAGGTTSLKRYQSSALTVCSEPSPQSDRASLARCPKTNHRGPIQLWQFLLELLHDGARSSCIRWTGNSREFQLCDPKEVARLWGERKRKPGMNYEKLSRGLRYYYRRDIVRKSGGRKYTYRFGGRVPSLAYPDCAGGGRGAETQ
In short: as §1

[8] = biological target: T5, ELF3 (Homo sapiens, UniProt P78545 1-371); details: protein: recombinant; tags: N-terminal GST; dsDNA, one strand shown
T5 sequence: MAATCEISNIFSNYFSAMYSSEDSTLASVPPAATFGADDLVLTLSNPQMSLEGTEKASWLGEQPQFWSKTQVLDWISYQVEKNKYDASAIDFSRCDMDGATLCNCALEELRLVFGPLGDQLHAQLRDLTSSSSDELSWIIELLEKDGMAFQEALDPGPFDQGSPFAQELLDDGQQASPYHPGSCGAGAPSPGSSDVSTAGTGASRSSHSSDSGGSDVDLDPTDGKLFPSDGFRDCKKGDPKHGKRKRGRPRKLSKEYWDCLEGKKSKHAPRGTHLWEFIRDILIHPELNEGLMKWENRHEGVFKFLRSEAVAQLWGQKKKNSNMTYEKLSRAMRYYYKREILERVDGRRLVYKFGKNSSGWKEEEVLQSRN
In short: as §1

[9] = biological target: CRX (Homo sapiens, UniProt O43186 1-299); details: protein: recombinant; tags: N-terminal GST; dsDNA, one strand shown
In short: as §1

[10] = biological target: ETV1 (Homo sapiens, UniProt P50549 1-477); details: protein: recombinant; tags: N-terminal GST; dsDNA, one strand shown
In short: as §1

[11] = biological target: T6, ERF (Homo sapiens, UniProt P50548 1-548); details: protein: recombinant; tags: N-terminal GST; dsDNA, one strand shown
T6 sequence: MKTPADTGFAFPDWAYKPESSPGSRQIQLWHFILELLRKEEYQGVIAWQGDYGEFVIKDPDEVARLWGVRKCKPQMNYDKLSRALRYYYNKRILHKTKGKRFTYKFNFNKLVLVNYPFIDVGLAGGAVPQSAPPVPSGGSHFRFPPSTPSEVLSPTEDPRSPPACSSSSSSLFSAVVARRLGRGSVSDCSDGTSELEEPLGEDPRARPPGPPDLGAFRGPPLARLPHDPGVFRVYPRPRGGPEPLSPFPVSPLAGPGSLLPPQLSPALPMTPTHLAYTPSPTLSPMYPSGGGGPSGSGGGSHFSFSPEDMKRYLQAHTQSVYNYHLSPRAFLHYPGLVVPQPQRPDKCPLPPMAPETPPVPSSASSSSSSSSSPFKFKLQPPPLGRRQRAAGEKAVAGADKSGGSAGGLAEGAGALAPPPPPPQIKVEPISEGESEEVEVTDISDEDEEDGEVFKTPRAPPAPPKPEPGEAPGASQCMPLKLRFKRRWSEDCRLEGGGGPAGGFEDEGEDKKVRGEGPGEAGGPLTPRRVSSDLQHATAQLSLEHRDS
In short: as §1

[12] = biological target: T7, ETV3L (Homo sapiens, UniProt Q6ZN32 1-361); details: protein: recombinant; tags: N-terminal GST; dsDNA, one strand shown
T7 sequence: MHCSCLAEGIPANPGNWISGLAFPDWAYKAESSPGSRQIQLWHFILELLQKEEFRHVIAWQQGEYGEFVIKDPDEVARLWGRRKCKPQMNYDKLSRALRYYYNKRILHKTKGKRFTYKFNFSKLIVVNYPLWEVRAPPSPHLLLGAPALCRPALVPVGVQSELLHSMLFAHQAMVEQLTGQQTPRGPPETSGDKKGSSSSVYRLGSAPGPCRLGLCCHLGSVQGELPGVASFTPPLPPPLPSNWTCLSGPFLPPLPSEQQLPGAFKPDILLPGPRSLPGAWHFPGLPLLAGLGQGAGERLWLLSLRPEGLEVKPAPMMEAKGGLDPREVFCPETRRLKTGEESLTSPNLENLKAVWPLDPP
In short: as §1

[13] = biological target: T8, ETS2 (Homo sapiens, UniProt P15036 1-469); details: protein: recombinant; tags: N-terminal GST; dsDNA, one strand shown
T8 sequence: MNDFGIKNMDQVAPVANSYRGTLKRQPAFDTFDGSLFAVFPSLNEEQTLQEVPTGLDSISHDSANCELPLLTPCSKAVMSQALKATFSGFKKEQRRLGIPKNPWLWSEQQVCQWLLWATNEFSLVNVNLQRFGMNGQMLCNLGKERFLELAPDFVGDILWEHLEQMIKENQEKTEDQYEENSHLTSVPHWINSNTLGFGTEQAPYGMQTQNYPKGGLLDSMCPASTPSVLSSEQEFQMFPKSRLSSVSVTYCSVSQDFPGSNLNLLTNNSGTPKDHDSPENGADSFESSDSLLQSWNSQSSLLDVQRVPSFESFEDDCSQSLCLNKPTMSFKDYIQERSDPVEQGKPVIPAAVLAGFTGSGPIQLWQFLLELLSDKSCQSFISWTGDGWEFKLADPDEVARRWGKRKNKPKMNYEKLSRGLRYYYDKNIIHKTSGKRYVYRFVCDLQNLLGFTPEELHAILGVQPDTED
In short: as §1

[14] = biological target: T9, SPDEF (Homo sapiens, UniProt O95238 1-335); details: protein: recombinant; tags: N-terminal GST; dsDNA, one strand shown
T9 sequence: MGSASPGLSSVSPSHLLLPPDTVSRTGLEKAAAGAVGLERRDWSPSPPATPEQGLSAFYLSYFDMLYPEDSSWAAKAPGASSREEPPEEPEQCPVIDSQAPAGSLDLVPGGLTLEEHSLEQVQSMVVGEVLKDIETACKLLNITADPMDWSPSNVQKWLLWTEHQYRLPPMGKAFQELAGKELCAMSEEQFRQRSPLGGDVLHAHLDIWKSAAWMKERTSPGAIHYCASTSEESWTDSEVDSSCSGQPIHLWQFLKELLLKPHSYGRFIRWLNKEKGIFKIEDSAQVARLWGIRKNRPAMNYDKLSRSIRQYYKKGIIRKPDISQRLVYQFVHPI
In short: as §1

[15] = biological target: T10, ETV7 (Homo sapiens, UniProt Q9Y603 1-341); details: protein: recombinant; tags: N-terminal GST; dsDNA, one strand shown
T10 sequence: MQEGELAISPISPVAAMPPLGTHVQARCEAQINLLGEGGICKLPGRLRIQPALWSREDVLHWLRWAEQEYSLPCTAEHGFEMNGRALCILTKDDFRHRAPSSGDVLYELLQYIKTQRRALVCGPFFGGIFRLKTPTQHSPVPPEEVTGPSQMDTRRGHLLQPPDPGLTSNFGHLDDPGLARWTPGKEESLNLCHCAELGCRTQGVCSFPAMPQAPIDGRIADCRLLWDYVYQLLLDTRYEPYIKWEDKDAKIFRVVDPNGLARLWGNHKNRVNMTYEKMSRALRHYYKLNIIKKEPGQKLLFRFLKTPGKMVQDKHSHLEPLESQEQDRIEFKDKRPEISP
In short: as §1

[16] = biological target: T11, ELF5 (Homo sapiens, UniProt Q9UKW6-2 1-255); details: protein: recombinant; tags: N-terminal GST; dsDNA, one strand shown
T11 sequence: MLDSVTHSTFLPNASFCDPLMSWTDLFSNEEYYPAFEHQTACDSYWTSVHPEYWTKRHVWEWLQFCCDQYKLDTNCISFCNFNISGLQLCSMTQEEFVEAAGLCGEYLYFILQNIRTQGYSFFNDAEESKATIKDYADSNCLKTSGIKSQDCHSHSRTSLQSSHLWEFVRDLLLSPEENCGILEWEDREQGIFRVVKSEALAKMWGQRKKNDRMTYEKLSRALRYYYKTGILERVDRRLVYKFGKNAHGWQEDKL
In short: as §1

[17] = biological target: T12, ETV3 (Homo sapiens, UniProt P41162-2 1-143); details: protein: recombinant; tags: N-terminal GST; dsDNA, one strand shown
T12 sequence: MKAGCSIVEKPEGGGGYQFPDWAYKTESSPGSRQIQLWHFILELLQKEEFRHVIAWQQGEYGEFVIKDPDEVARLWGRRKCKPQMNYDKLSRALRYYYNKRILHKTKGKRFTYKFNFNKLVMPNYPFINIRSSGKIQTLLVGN
In short: as §1

[18] = biological target: ETV6 (Homo sapiens, UniProt P41212 1-452); details: protein: recombinant; tags: N-terminal GST; dsDNA, one strand shown
In short: as §1

ETV5, sequence (P41161 whole entry): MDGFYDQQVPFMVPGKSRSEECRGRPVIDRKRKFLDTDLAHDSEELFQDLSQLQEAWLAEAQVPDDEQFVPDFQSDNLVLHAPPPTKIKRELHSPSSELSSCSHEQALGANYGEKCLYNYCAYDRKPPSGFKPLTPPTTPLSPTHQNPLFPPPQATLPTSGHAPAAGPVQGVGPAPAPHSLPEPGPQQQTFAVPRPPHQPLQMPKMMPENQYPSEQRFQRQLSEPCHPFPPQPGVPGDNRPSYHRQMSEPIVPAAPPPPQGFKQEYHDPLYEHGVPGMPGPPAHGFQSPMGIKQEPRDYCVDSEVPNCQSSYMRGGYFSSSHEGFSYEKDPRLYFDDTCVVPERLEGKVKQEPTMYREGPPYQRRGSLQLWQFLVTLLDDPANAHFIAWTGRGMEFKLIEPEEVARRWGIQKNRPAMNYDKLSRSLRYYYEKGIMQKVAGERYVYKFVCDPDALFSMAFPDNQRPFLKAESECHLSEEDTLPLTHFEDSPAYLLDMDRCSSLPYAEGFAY
ETV6, sequence (P41212 whole entry): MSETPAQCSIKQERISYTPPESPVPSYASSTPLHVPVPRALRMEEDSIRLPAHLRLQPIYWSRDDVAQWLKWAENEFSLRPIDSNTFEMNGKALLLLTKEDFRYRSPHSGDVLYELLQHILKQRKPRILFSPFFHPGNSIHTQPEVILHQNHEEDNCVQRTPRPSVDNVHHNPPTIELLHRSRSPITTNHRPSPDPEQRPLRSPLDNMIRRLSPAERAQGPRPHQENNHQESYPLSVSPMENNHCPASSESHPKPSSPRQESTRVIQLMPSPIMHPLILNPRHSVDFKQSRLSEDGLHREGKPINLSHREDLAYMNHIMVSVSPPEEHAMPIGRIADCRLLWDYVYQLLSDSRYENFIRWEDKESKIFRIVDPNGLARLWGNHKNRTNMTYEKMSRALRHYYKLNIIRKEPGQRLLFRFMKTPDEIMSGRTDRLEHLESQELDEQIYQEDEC
ELF4, sequence (Q99607 whole entry): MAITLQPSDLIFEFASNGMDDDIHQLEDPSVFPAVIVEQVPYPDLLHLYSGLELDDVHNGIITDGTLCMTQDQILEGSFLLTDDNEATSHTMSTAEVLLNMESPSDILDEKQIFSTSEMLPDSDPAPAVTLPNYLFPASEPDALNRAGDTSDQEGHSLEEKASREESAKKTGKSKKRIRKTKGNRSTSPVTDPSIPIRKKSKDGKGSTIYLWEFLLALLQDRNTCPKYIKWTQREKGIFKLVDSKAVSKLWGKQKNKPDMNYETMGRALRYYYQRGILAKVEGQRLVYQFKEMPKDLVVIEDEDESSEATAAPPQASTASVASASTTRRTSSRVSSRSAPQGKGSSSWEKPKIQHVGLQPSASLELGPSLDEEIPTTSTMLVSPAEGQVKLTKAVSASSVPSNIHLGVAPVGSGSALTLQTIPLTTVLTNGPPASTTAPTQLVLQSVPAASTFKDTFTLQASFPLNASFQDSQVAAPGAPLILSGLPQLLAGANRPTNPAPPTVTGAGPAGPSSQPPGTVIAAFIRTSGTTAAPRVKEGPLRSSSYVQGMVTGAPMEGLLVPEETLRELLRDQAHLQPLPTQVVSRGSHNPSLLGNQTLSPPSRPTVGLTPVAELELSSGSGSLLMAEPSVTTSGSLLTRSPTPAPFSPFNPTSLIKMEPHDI
ETV1, sequence (P50549 whole entry): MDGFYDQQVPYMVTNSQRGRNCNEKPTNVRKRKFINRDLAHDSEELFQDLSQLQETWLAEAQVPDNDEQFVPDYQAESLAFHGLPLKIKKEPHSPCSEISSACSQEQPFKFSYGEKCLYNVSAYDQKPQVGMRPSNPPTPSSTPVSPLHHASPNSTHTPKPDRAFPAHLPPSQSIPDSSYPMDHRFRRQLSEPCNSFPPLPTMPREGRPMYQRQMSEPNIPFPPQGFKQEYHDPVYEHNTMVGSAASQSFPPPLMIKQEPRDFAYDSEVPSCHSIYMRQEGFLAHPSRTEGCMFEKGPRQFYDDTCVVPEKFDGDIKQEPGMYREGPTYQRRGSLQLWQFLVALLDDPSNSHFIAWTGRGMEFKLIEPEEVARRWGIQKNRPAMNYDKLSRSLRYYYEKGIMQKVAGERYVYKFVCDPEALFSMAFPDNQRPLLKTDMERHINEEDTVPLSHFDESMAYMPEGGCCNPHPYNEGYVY
HSF1, sequence (Q00613 whole entry): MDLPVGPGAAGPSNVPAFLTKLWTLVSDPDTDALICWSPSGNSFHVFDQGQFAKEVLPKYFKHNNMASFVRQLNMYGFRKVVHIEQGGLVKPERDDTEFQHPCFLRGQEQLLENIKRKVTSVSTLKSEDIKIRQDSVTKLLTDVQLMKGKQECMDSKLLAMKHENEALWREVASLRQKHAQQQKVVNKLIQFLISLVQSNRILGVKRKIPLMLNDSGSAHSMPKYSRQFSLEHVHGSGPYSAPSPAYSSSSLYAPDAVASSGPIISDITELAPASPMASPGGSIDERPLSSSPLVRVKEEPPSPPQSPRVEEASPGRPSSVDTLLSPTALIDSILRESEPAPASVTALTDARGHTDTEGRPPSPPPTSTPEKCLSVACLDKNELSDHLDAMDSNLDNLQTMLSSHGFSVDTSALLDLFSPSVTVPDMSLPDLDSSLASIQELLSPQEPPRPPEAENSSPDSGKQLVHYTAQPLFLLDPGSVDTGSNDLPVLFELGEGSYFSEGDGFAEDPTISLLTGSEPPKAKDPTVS
CRX, sequence (O43186 whole entry): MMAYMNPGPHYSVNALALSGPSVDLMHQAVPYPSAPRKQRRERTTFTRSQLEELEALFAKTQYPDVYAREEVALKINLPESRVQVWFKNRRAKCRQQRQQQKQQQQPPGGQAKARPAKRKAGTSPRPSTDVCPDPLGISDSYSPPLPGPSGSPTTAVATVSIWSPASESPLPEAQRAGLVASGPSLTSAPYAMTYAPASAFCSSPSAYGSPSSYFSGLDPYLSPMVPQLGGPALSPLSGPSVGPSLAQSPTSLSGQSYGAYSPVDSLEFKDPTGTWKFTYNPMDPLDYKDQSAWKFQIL

For TTGTCC, the binding signal [1] was 1.34 fold enrichment (6-mer frequency, TF over GST control), the binding signal [2] was 1.42 fold enrichment (6-mer frequency, TF over GST control) and the binding signal [3] was 1.16 fold enrichment (6-mer frequency, TF over GST control). The binding signal [4] was 1.3 fold enrichment (6-mer frequency, TF over GST control), the binding signal [5] was 1.26 fold enrichment (6-mer frequency, TF over GST control) and the binding signal [6] was 1.29 fold enrichment (6-mer frequency, TF over GST control). For the same sequence, the binding signal [7] was 1.56 fold enrichment (6-mer frequency, TF over GST control), the binding signal [8] was 1.24 fold enrichment (6-mer frequency, TF over GST control) and the binding signal [9] was 1.16 fold enrichment (6-mer frequency, TF over GST control). The binding signal [10] was 1.23 fold enrichment (6-mer frequency, TF over GST control), the binding signal [11] was 1.35 fold enrichment (6-mer frequency, TF over GST control) and the binding signal [12] was 1.43 fold enrichment (6-mer frequency, TF over GST control). For the same sequence, the binding signal [13] was 1.38 fold enrichment (6-mer frequency, TF over GST control), the binding signal [14] was 1.45 fold enrichment (6-mer frequency, TF over GST control) and the binding signal [15] was 1.25 fold enrichment (6-mer frequency, TF over GST control). For the same sequence, the binding signal [16] was 1.39 fold enrichment (6-mer frequency, TF over GST control), the binding signal [17] was 1.36 fold enrichment (6-mer frequency, TF over GST control) and the binding signal [18] was 1.32 fold enrichment (6-mer frequency, TF over GST control).
